Legend:
Assay in all cases: DAPPL (digital affinity profiling via proximity ligation, sequencing); 10 mM Tris-HCl pH 7.5, 50 mM NaCl, 1 mM DTT, 4% glycerol, room temperature, 30 min; GST-TFs on glutathione beads, 16-mer random dsDNA library, 0.1% formaldehyde crosslink after washing; high values mean tight binding
Details in all cases: protein: recombinant; tags: N-terminal GST; dsDNA, one strand shown
GABPA = target: T1, GABPA (Homo sapiens, UniProt Q06546 1-454)
T1 sequence: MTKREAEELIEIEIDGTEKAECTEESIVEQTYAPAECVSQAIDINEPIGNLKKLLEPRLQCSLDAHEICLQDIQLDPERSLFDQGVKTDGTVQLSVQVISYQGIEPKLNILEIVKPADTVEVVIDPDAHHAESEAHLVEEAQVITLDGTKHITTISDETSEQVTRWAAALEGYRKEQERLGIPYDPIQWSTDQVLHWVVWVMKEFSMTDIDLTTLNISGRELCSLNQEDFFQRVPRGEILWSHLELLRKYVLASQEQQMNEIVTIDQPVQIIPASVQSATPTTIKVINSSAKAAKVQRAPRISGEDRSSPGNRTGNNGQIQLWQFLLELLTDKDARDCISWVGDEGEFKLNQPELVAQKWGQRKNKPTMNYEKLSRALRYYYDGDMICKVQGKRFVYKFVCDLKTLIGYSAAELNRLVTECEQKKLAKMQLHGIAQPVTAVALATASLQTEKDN
Method in brief: (§1)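 In yeast, human transcription factors were expressed with a GST fusion, then pulled down on glutathione beads and given DNA barcodes. Pooled with a tag-only sample, they were exposed to 200 nmole of a 16-mer random double-stranded DNA library (Tris/NaCl/DTT/glycerol buffer, room temperature, 30 min), washed, crosslinked with 0.1% formaldehyde, proximity-ligated using BsaI/T4 ligase for 1 h at 37 °C, PCR-amplified and read on an Illumina NextSeq500. Each hexamer's frequency of reads for a factor, divided by the matching frequency for the tag-only sample, gives the binding signal.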

ELF1 = ELF1 (Homo sapiens, UniProt P32519 1-619)
Chain of ELF1 (P32519 whole entry): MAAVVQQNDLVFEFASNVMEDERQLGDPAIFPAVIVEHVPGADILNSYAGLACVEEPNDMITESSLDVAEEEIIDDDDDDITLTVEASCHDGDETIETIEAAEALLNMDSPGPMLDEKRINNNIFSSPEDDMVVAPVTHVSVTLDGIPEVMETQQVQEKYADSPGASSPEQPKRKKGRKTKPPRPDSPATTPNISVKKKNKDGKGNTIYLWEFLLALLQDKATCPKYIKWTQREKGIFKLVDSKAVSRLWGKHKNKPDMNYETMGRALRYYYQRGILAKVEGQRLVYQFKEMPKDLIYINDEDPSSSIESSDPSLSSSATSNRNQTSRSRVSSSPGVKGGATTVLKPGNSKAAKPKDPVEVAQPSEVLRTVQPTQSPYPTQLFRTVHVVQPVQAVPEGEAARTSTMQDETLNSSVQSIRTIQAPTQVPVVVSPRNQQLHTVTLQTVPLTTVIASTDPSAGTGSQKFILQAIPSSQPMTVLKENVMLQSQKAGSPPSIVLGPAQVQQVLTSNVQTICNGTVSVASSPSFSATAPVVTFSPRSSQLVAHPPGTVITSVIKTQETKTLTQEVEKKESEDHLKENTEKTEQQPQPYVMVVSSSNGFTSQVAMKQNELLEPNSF
Method in brief: as §1

ELK3 = target: T2, ELK3 (Homo sapiens, UniProt P41970 1-407)
T2 sequence: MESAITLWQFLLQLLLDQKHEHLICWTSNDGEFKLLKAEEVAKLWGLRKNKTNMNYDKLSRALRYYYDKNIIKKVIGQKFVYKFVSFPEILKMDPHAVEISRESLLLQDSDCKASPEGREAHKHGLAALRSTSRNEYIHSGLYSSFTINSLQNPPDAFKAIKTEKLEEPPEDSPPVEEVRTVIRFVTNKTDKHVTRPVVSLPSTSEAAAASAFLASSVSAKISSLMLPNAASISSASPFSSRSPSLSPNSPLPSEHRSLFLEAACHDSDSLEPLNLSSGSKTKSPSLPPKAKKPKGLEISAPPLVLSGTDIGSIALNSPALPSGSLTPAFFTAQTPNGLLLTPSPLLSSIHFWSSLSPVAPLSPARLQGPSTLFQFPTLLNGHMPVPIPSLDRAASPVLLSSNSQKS
Method in brief: as §1

ELF4 = ELF4 (Homo sapiens, UniProt Q99607 1-663)
Chain of ELF4 (Q99607 whole entry): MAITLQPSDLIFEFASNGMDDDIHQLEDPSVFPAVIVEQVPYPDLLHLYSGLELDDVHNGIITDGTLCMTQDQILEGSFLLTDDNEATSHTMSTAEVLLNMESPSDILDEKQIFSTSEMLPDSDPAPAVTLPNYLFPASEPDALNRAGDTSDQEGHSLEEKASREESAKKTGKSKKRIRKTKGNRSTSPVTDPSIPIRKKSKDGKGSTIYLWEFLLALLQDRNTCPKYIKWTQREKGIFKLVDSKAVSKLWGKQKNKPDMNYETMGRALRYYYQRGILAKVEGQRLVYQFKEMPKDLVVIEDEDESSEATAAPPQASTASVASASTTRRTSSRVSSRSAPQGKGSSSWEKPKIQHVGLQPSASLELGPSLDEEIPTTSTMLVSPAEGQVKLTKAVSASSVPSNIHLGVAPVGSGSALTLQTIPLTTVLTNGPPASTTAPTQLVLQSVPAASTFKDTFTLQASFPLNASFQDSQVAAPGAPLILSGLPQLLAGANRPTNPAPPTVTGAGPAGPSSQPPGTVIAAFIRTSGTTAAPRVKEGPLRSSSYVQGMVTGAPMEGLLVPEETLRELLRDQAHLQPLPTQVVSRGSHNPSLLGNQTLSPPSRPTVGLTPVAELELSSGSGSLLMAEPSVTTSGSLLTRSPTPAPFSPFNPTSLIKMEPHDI
Method in brief: as §1

ELK4 = target: T3, ELK4 (Homo sapiens, UniProt P28324-2 1-405)
T3 sequence: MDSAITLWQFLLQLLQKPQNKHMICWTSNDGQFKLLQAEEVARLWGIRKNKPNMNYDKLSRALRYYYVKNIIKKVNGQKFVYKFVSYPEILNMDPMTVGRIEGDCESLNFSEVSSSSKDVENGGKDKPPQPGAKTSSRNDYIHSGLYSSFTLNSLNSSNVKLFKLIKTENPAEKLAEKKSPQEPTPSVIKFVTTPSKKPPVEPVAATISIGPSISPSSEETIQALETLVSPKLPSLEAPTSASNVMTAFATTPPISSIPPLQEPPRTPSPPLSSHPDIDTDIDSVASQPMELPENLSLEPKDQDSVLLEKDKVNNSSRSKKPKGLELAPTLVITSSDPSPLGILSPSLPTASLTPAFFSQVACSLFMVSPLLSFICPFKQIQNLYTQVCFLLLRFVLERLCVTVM
Method in brief: as §1

ETV2 = target: T4, ETV2 (Homo sapiens, UniProt O00321 1-342)
T4 sequence: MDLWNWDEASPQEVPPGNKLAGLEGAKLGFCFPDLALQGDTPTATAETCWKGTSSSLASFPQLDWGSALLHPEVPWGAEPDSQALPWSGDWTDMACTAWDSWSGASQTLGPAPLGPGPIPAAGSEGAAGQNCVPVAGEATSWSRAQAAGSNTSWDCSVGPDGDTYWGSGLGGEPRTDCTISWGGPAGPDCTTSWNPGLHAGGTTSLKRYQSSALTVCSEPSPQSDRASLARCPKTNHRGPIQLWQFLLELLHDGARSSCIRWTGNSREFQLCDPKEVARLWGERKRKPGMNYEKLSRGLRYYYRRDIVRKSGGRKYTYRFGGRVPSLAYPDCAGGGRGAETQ
Method in brief: as §1

ERF = target: T5, ERF (Homo sapiens, UniProt P50548 1-548)
T5 sequence: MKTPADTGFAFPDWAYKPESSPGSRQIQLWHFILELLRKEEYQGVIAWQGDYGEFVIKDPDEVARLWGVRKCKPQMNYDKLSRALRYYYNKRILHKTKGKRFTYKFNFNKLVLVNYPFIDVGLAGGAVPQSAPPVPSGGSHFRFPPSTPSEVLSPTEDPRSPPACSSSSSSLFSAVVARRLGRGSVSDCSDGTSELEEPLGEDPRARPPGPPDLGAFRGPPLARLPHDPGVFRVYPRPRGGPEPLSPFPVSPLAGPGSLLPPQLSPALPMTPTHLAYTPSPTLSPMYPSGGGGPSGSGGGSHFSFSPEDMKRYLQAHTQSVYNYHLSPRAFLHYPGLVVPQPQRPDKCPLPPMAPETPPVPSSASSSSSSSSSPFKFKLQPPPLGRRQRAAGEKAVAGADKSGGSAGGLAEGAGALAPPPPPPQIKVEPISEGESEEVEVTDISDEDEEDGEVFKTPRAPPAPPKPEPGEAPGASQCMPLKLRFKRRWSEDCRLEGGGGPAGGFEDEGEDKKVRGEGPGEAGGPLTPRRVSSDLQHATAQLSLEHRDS
Method in brief: as §1

FEV = target: T6, FEV (Homo sapiens, UniProt Q99581 1-238)
T6 sequence: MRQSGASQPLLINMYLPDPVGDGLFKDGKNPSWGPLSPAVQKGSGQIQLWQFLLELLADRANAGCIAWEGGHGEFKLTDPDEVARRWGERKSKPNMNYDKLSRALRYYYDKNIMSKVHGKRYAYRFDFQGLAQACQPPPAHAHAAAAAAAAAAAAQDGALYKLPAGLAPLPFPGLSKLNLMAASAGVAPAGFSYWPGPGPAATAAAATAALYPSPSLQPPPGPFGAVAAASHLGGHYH
Method in brief: as §1

ERG = target: T7, ERG (Homo sapiens, UniProt P11308 1-479)
T7 sequence: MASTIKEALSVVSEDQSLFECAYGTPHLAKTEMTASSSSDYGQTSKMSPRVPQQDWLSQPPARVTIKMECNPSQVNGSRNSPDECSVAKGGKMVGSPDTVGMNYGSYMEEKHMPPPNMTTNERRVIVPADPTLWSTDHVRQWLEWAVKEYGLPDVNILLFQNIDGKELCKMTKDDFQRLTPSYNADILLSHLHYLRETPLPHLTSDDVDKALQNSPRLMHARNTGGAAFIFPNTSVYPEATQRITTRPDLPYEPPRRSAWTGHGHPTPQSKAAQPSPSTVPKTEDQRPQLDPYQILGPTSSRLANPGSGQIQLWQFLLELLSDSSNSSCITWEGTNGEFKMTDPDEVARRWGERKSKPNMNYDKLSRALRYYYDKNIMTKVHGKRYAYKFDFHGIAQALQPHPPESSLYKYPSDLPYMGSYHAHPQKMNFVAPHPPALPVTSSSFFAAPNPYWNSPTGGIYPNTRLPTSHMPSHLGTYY
Method in brief: as §1

SPI1 = SPI1 (Homo sapiens, UniProt P17947 1-270)
Method in brief: as §1

**Q.** With CGCACC as the sequence, how does the binding signal (GABPA) read?
**A.** Its binding signal is 1.03 fold enrichment (6-mer frequency, TF over GST control).

**Q.** And the binding signal (ELF1)?
**A.** Its binding signal is 1.03 fold enrichment (6-mer frequency, TF over GST control).

**Q.** What about the binding signal (ELK3) of the same sequence?
**A.** Its binding signal is 1.05 fold enrichment (6-mer frequency, TF over GST control).

**Q.** What about the binding signal (ELF4) of the same sequence?
**A.** Its binding signal is 1.03 fold enrichment (6-mer frequency, TF over GST control).

**Q.** And the binding signal (ELK4)?
**A.** Its binding signal is 1.13 fold enrichment (6-mer frequency, TF over GST control).

**Q.** And the binding signal (ETV2)?
**A.** Its binding signal is 1.1 fold enrichment (6-mer frequency, TF over GST control).

**Q.** What about the binding signal (ERF) of the same sequence?
**A.** Its binding signal is 1.01 fold enrichment (6-mer frequency, TF over GST control).

**Q.** For GCCACC, which binding signal (FEV) is on record?
**A.** Its binding signal is 1.01 fold enrichment (6-mer frequency, TF over GST control).

**Q.** And the binding signal (ELF4)?
**A.** The binding signal was 1 fold enrichment (6-mer frequency, TF over GST control).

**Q.** What about the binding signal (ELK4) of the same sequence?
**A.** The binding signal was 1.03 fold enrichment (6-mer frequency, TF over GST control).

**Q.** For GCCATT, which binding signal (ERG) is on record?
**A.** The binding signal was 1.01 fold enrichment (6-mer frequency, TF over GST control).

**Q.** And the binding signal (SPI1)?
**A.** Its binding signal is 1.03 fold enrichment (6-mer frequency, TF over GST control).

**Q.** And the binding signal (ELF4)?
**A.** The binding signal was 1.02 fold enrichment (6-mer frequency, TF over GST control).

**Q.** And the binding signal (ELK4)?
**A.** The binding signal was 1.07 fold enrichment (6-mer frequency, TF over GST control).

**Q.** And the binding signal (ERF)?
**A.** Its binding signal is 1.03 fold enrichment (6-mer frequency, TF over GST control).

**Q.** For ACAGTT, which binding signal (ELK4) is on record?
**A.** The binding signal was 1.02 fold enrichment (6-mer frequency, TF over GST control).
